Results as given in PubChem BioAssay (EPA / NIEHS).
Records with an inconclusive call do not appear. Active and inactive are the calls of the source. How the source made its calls, unless noted: active means hit-call score of the fitted dose curve at least 0.9, where 1 is the maximum; inconclusive means response in the unintended direction; inactive means score below 0.9.

How the values were obtained:
[1] = read-out: ABC Transporter (ABCB11), ABCB11 (gene 8647); test: CLD_ABCB11_6hr: CellzDirect (CLD) Gene Expression Assay for ABC Transporter (ABCB11) at 6 hours (AID 2283675);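 further: hits raise ABCB11 mRNA level so AC50 marks induction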
Outline: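 Human primary hepatocytes (two donor preparations) given fresh chemical daily at multiple concentrations, vehicle 0.2% DMSO. ABCB11 mRNA induction measured 6 h after dosing by qNPA chemiluminescence versus DMSO; cytotoxicity annotated from morphology.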

[2] = CCTE_Padilla_ZF_144hpf_TERATOSCORE: (Legacy) CCTE's 144 Hour Post-fertilization zebrafish Assay Teratoscore, Padilla Lab (AID 2283679; active means hit-call score of the fitted dose curve at least 0.9, where 1 is the maximum; inactive means score below 0.9;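 on AC50: zebrafish embryos with chorions exposed by immersion from 6-8 hpf to 5 dpf with daily renewal; teratogenicity score from eye scoring of death hatching and malformations at 144 hpf; higher score means more developmental defects relative to DMSO baseline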)
Outline: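 Larvae scored by eye at 144 hpf for death, hatching and malformations after a day in clean Hanks'. Before that, daily-renewed exposure at 80 uM (0.4% DMSO, 26C) from roughly 6-8 hpf through 5 dpf, 4 embryos per chemical.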

[3] = read-out: Cytochrome P450 3A4 (Homo sapiens) (UniProt P08684); test: CLD_CYP3A4_6hr: CellzDirect (CLD) Gene Expression Assay for xenobiotic metabolism (CYP3A4) at 6 hours (AID 2283680)
Outline: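 Primary human hepatocytes (two donor preparations) dosed; CYP3A4 mRNA harvested at 6 h and quantified by qNPA chemiluminescence. Gain of signal fitted against 0.2% DMSO vehicle; cytotoxicity flagged by phase-contrast morphology.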

[4] = read-out: HMG-CoA synthase (HMGCS2), HMGCS2 (gene 3158); test: CLD_HMGCS2_6hr: CellzDirect (CLD) Gene Expression Assay for HMG-CoA synthase (HMGCS2) at 6 hours (AID 2283682);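 further: actives raise HMGCS2 transcript above the 0.2% DMSO vehicle baseline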
Outline: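 Primary human hepatocytes dosed daily with fresh chemical, 0.2% DMSO vehicle; HMGCS2 mRNA measured at 6 h by qNPA chemiluminescence. Gain of signal fitted against DMSO; cytotoxicity flagged from phase-contrast morphology.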

[5] = read-out: xenobiotic metabolism (CYP1A2), CYP1A2 (gene 1544); test: CLD_CYP1A2_24hr: CellzDirect (CLD) Gene Expression Assay for xenobiotic metabolism (CYP1A2) at 24 hours (AID 2283683)
Outline: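 Primary human hepatocytes from two donor preparations dosed daily with multiple concentrations of chemical, 0.2% DMSO vehicle. CYP1A2 mRNA at 24 h quantified by qNPA chemiluminescence; gain of signal analyzed relative to DMSO. Cytotoxicity flagged by phase-contrast morphology.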

[6] = read-out: ABC Transporter (ABCB1), ABCB1 (gene 5243); test: CLD_ABCB1_24hr: CellzDirect (CLD) Gene Expression Assay for ABC Transporter (ABCB1) at 24 hours (AID 2283684)
Outline: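 Primary human hepatocytes, two donor preparations, dosed daily with fresh solutions; vehicle 0.2% DMSO; harvested at 24 h. ABCB1 mRNA measured by quantitative nuclease protection assay (chemiluminescence); morphology-based cytotoxicity annotated.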

[7] = read-out: Broad substrate specificity ATP-binding cassette transporter ABCG2 (Homo sapiens) (UniProt Q9UNQ0); test: CLD_ABCG2_24hr: CellzDirect (CLD) Gene Expression Assay for ABC Transporter (ABCG2) at 24 hours (AID 2283685)
Outline: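 Primary human hepatocytes were dosed daily with ToxCast chemicals at multiple concentrations (vehicle 0.2% DMSO). ABCG2 mRNA was measured at 24 h by qNPA chemiluminescence; induction was scored as gain of signal versus DMSO.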

[8] = read-out: Cytochrome P450 2C9 (Homo sapiens) (UniProt P11712); test: CLD_CYP2C9_24hr: CellzDirect (CLD) Gene Expression Assay for xenobiotic metabolism (CYP2C9) at 24 hours (AID 2283688)
Outline: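 Primary human hepatocytes from two donor preparations, dosed daily for two days at multiple concentrations; vehicle 0.2% DMSO. CYP2C9 mRNA induction at 24 h measured by qNPA chemiluminescence relative to DMSO; cytotoxicity annotated from morphology.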

[9] = read-out: sulfotransferase (SULT2A), SULT2A1 (gene 6822); test: CLD_SULT2A_24hr: CellzDirect (CLD) Gene Expression Assay for sulfotransferase (SULT2A) at 24 hours (AID 2283694)
Outline: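 Primary human hepatocytes from two donor preparations were dosed daily with fresh solutions, vehicle 0.2% DMSO. At 24 h, lysates went to quantitative nuclease protection (qNPA) with S1 digestion and chemiluminescent readout. Cytotoxicity was annotated from phase-contrast morphology.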

[10] = read-out: glucuronosyltransferase (UGT1A1), UGT1A1 (gene 54658); test: CLD_UGT1A1_24hr: CellzDirect (CLD) Gene Expression Assay for glucuronosyltransferase (UGT1A1) at 24 hours (AID 2283696)
Outline: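 Primary human hepatocytes from two donor preparations were dosed (0.2% DMSO vehicle) and harvested at 24 h; UGT1A1 mRNA induction was quantified by chemiluminescent qNPA, fitted as gain relative to DMSO.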

[11] = read-out: Cytochrome P450 2B6 (Homo sapiens) (UniProt P20813); test: CLD_CYP2B6_6hr: CellzDirect (CLD) Gene Expression Assay for xenobiotic metabolism (CYP2B6) at 6 hours (AID 2283677);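 further: actives raise CYP2B6 transcript above DMSO baseline so AC50 marks an inducer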
Outline: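 Primary human hepatocytes dosed with chemicals at multiple concentrations, vehicle 0.2% DMSO; CYP2B6 mRNA induction measured 6 h after dosing by quantitative nuclease protection assay with chemiluminescence, gain of signal fitted relative to DMSO.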

[12] = read-out: Glyceraldehyde-3-phosphate dehydrogenase (Homo sapiens) (UniProt P04406); test: CLD_GAPDH_6hr: CellzDirect (CLD) Gene Expression Assay for Baseline Control (Glyceraldehyde 3-phosphate dehydrogenase) at 6 hours (AID 2283681);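 further: active means increased signal relative to DMSO vehicle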
Outline: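 Primary human hepatocytes from two donor preparations, dosed at multiple concentrations with 0.2% DMSO vehicle; GAPDH mRNA measured 6 h after dosing by chemiluminescent quantitative nuclease protection assay (qNPA) on denatured lysates. Serves as background control; cytotoxicity annotated by morphology.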

[13] = read-out: ABC Transporter (ABCB1), ABCB1 (gene 5243); test: CLD_ABCB1_48hr: CellzDirect (CLD) Gene Expression Assay for ABC Transporter (ABCB1) at 48 hours (AID 2283695)
Outline: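 Primary human hepatocytes from two donor preparations dosed daily on two consecutive days with 0.2% DMSO vehicle. Harvest at 48 h. ABCB1 mRNA quantified by qNPA with chemiluminescence and fitted for gain of signal versus DMSO.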

[14] = read-out: Cytochrome P450 2C19 (Homo sapiens) (UniProt P33261); test: CLD_CYP2C19_6hr: CellzDirect (CLD) Gene Expression Assay for xenobiotic metabolism (CYP2C19) at 6 hours (AID 2283678)
Outline: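 Primary human hepatocytes from two donor preparations were dosed daily, with 0.2% DMSO as vehicle, and harvested 6 h after dosing. CYP2C19 mRNA induction was measured by qNPA chemiluminescence and fitted as gain of signal against DMSO.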

[15] = read-out: Cytochrome P450 3A4 (Homo sapiens) (UniProt P08684); test: CLD_CYP3A4_24hr: CellzDirect (CLD) Gene Expression Assay for xenobiotic metabolism (CYP3A4) at 24 hours (AID 2283689)
Outline: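 Primary human hepatocytes from two donors dosed daily with fresh compound for two days, 0.2% DMSO vehicle. CYP3A4 mRNA at 24 hr by qNPA chemiluminescence; gain-of-signal fit versus DMSO, cytotoxicity flagged by morphology.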

[16] = read-out: Glyceraldehyde-3-phosphate dehydrogenase (Homo sapiens) (UniProt P04406); test: CLD_GAPDH_24hr: CellzDirect (CLD) Gene Expression Assay for Baseline Control (Glyceraldehyde 3-phosphate dehydrogenase) at 24 hours (AID 2283692)
Outline: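 Primary human hepatocytes (two donor preparations) dosed daily for two days, 0.2% DMSO vehicle; GAPDH mRNA measured at 24 h by qNPA chemiluminescence as a background control, gain-of-signal fitted against DMSO.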

[17] = read-out: Cytochrome P450 2B6 (Homo sapiens) (UniProt P20813); test: CLD_CYP2B6_24hr: CellzDirect (CLD) Gene Expression Assay for xenobiotic metabolism (CYP2B6) at 24 hours (AID 2283686)
Outline: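 Primary human hepatocytes dosed daily for two days with fresh solutions, harvested at 24 hours; mRNA induction quantified by qNPA chemiluminescence, gain of signal vs 0.2% DMSO vehicle. Cytotoxicity annotated from phase-contrast morphology.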

Chain of Glyceraldehyde-3-phosphate dehydrogenase (Homo sapiens) (P04406 whole entry, looked up): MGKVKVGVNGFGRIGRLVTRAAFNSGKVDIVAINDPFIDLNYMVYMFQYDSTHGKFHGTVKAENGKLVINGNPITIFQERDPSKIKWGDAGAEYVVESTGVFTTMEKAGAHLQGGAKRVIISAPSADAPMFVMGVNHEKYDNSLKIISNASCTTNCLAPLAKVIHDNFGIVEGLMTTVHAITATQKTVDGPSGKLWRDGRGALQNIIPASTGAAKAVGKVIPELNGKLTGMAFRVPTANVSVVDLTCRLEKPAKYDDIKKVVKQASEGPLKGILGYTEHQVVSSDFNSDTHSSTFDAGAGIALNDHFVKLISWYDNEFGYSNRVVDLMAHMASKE
Chain of Broad substrate specificity ATP-binding cassette transporter ABCG2 (Homo sapiens) (Q9UNQ0 whole entry, looked up): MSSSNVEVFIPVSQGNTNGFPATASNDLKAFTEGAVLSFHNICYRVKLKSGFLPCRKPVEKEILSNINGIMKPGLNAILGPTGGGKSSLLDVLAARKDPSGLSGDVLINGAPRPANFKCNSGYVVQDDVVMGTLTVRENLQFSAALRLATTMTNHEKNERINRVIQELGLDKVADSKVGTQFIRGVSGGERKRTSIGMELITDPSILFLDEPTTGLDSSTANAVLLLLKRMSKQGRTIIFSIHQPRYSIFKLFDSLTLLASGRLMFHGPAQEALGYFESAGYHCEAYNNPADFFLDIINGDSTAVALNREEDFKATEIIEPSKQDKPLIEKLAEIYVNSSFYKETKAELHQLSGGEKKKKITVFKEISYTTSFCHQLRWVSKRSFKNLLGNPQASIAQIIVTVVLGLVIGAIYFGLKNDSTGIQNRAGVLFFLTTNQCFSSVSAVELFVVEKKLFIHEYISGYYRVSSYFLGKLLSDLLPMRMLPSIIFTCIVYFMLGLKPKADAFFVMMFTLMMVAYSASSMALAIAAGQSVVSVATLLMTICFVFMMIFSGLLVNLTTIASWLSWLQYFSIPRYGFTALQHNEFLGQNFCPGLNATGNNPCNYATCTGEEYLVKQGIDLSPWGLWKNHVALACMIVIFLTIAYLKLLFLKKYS
Chain of Cytochrome P450 3A4 (Homo sapiens) (P08684 whole entry, looked up): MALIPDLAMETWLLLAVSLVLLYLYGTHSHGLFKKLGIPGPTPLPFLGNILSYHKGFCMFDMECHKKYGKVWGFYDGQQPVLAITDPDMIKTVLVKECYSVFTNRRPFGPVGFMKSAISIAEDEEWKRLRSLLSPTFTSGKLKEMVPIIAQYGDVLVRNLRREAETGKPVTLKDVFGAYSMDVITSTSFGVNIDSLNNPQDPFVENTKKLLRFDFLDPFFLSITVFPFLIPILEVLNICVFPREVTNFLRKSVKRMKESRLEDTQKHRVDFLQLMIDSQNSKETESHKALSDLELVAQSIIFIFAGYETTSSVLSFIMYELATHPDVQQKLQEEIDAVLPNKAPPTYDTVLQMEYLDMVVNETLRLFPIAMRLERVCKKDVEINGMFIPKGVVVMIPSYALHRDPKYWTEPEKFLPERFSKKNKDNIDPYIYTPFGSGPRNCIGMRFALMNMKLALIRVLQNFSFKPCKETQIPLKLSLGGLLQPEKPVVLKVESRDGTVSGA
Chain of Cytochrome P450 2C19 (Homo sapiens) (P33261 whole entry, looked up): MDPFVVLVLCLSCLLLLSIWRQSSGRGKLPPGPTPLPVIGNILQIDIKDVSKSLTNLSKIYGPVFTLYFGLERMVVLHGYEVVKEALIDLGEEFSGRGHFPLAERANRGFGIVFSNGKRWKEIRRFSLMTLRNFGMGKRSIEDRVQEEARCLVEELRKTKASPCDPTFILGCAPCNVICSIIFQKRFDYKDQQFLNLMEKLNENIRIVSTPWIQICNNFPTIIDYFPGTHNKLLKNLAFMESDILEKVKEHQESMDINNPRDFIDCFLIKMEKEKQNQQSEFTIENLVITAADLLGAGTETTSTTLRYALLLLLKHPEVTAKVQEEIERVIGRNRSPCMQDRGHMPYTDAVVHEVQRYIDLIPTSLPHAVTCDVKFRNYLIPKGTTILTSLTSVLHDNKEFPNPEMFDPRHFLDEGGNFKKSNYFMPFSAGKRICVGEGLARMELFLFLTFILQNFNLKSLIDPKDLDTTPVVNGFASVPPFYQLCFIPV

CC(COc1ccc(Oc2ccccc2)cc1)Oc1ccccn1 (centres undefined)
outcome [1]: inactive
AC50 [2]: 47.6 µM (active)
AC50 [3]: 20 µM (active)
outcome [4]: inactive
outcome [5]: inactive
outcome [6]: inactive
outcome [7]: inactive
outcome [8]: inactive
outcome [9]: inactive
AC50 [10]: 4.08 µM (active)

Cc1nn(-c2cc(NS(C)(=O)=O)c(Cl)cc2Cl)c(=O)n1C(F)F
AC50 [11]: 4.25 µM (active)
AC50 [2]: 56.9 µM (active)
AC50 [3]: 1.62 µM (active)
outcome [12]: inactive
outcome [5]: inactive
outcome [7]: inactive
outcome [9]: inactive
outcome [10]: inactive

CCOP(=S)(OCC)Oc1ccc2c(C)c(Cl)c(=O)oc2c1
outcome [1]: inactive
AC50 [2]: 27.3 µM (active)
outcome [3]: inactive
AC50 [4]: 0.00508 µM (active)
AC50 [5]: 0.527 µM (active)
outcome [6]: inactive
outcome [8]: inactive
outcome [9]: inactive
outcome [13]: inactive
AC50 [10]: 1.09 µM (active)

CNC(=O)ON=C(SC)C(=O)N(C)C
outcome [14]: inactive
outcome [2]: inactive
outcome [3]: inactive
outcome [12]: inactive
outcome [4]: inactive
outcome [5]: inactive
outcome [6]: inactive
outcome [8]: inactive
outcome [15]: inactive
outcome [16]: inactive
outcome [13]: inactive
outcome [10]: inactive

CCCSP(=O)(OCC)SCCC
outcome [1]: inactive
outcome [2]: inactive
outcome [3]: inactive
outcome [12]: inactive
outcome [4]: inactive
AC50 [5]: 4.21 µM (active)
outcome [7]: inactive
AC50 [17]: 2.84 µM (active)
outcome [9]: inactive
outcome [10]: inactive

CC(C)=CC1C(C(=O)OCN2C(=O)C3=C(CCCC3)C2=O)C1(C)C (centres undefined)
AC50 [2]: 12.3 µM (active)
outcome [3]: inactive
outcome [12]: inactive
outcome [5]: inactive
outcome [7]: inactive
AC50 [17]: 7.4 µM (active)
outcome [8]: inactive
outcome [16]: inactive
outcome [9]: inactive
outcome [10]: inactive

CC(C)[C@H](C(=O)O[C@H](C#N)c1cccc(Oc2ccccc2)c1)c1ccc(Cl)cc1
outcome [1]: inactive
AC50 [2]: 0.166 µM (active)
outcome [3]: inactive
outcome [12]: inactive
outcome [5]: inactive
outcome [9]: inactive
outcome [10]: inactive

CCc1cccc(C)c1N(C(=O)CCl)C(C)COC (centres undefined)
AC50 [11]: 0.596 µM (active)
AC50 [2]: 50.9 µM (active)
AC50 [3]: 0.477 µM (active)
outcome [12]: inactive
outcome [4]: inactive
AC50 [5]: 3.97 µM (active)
outcome [8]: inactive
AC50 [15]: 8.71 µM (active)
outcome [9]: inactive
outcome [10]: inactive

CN(C)[C@@H]1C(=O)C(C(N)=O)=C(O)[C@@]2(O)C(=O)C3=C(O)c4c(O)cccc4[C@@](C)(O)[C@H]3[C@H](O)[C@@H]12
outcome [14]: inactive
outcome [2]: inactive
outcome [4]: inactive
outcome [5]: inactive
outcome [16]: inactive
outcome [9]: inactive

CCCSP(=O)(OCC)Oc1ccc(Br)cc1Cl (centres undefined)
AC50 [2]: 8.79 µM (active)
AC50 [3]: 3.52 µM (active)
AC50 [5]: 4.13 µM (active)
outcome [7]: inactive
outcome [8]: inactive
AC50 [10]: 20 µM (active)
